Experiment [1] can be described thus: antimalarial activity against Dd2 strain (AID 2302;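 active = growth inhibition above 50% at the single 2 µM test dose, taken to imply half-maximal potency below 2 µM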;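 also: 0% = DMSO untreated growth and 100% = chloroquine plus artemisinin killed control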). Particulars: P. falciparum Dd2 in RBCs, LDH growth readout, 72 h; at 2 µM; hits give high values.
Experiment [2] in a line: human hepatoma cell viability loss – ATP luminescence, cytotoxicity control for P. falciparum antimalarial project, primary screen (AID 2303;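 active = inhibition above 50%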;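 also: 0% = DMSO wells and 100% = digitonin-killed cells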). Particulars: HepG2 viability, 24-48 h, at 10 µM, hits give high values.
Experiment [3] addresses L-lactate dehydrogenase (Plasmodium falciparum (isolate CDC / Honduras)) (UniProt Q27743). The experiment in a line: PfLDH activity inhibition – cell lysate, 3D7 strain, counter-screen for P. falciparum growth inhibition project (AID 2304).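 Also: 0% = vehicle and 100% = reference inhibitor.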 Particulars: P. falciparum 3D7 crude extract, LDH APAD/NBT absorbance; at 2 µM; hits give high values. For orientation: Counterscreens check selectivity or assay interference.

The nature of experiment [4]: inhibition of 3D7 malaria parasite growth – strain 3D7 (AID 2306).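 Also: 0% = DMSO wells and 100% = chloroquine plus artemisinin control wells.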 Particulars: P. falciparum 3D7 erythrocytic growth, LDH absorbance, 72 h; at 2 µM; hits give high values.
The target of experiment [5] is Calcium-dependent protein kinase 1 (Plasmodium falciparum (isolate 3D7)) (UniProt P62344). The experiment in a line: PfCDPK1 kinase inhibitors, biochemical, TCAMS library (AID 1159585; cut-off not given, nearly all actives have IC50 up to about 0.98 µM;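 also: inhibitors leave more ATP so luminescence rises with inhibition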). Particulars: recombinant PfCDPK1, Kinase-Glo ATP depletion luminescence. (In general: Kinase-Glo reads ATP consumption through a luciferase reaction.)
Experiment [6] has as its target Plasmodium falciparum protein kinase 6 (PK6, PF3D7_1337100) (UniProt Q8IDW1). The experiment in a line: PfPK6 kinase inhibitors, biochemical, TCAMS library (AID 1159586). Particulars: recombinant PfPK6, Kinase-Glo ATP depletion luminescence.
Experiment [7] concerns the target Protein kinase 7 (PK7), Plasmodium falciparum 3D7 (PF3D7_0213400) (UniProt Q7YTF7). The experiment in a line: inhibition of Plasmodium PK7 catalytic activity – biochemical, TCAMS antimalarial set, Kinase-Glo luminescence (AID 1159587). Particulars: recombinant PfPK7, Kinase-Glo ATP depletion luminescence.
For experiment [8], the target named is Calcium-dependent protein kinase 4 (Plasmodium falciparum (isolate 3D7)) (UniProt Q8IBS5). The experiment is described as follows: PfCDPK4 kinase inhibitors, biochemical, TCAMS library (AID 1159588; cut-off not given, nearly all actives have IC50 up to about 0.91 µM). To be noted: recombinant PfCDPK4, Kinase-Glo ATP depletion luminescence.

Unmarked numbers belong to inactive results. For some of these results: Potency and affinity values are given separately. The source made the active and inactive calls. Unless noted, no rule for the calls is given here.

Sequence of L-lactate dehydrogenase (Plasmodium falciparum (isolate CDC / Honduras)) (Q27743 whole entry, looked up): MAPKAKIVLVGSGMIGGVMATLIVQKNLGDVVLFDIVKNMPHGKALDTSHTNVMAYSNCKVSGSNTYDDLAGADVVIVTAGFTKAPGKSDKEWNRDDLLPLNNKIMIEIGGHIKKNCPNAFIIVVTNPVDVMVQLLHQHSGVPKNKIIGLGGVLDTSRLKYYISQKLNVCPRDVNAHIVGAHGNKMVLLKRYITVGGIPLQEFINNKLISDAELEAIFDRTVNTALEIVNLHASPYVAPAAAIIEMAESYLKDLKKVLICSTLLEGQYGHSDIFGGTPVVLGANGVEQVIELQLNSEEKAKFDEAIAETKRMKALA
Sequence of Calcium-dependent protein kinase 4 (Plasmodium falciparum (isolate 3D7)) (Q8IBS5 whole entry, looked up): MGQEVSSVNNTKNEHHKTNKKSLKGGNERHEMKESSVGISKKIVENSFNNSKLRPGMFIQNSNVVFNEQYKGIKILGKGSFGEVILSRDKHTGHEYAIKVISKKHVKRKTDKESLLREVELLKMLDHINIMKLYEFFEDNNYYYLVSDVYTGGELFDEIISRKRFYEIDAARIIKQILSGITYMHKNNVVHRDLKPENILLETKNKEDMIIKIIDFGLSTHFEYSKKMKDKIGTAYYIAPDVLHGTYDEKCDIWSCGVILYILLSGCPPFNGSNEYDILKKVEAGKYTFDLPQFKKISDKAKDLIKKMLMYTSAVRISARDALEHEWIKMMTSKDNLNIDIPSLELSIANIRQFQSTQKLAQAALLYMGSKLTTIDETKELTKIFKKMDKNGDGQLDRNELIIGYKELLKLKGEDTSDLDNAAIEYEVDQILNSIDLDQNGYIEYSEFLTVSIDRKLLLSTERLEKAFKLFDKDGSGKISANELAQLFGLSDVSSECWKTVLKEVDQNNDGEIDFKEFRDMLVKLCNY
Sequence of Protein kinase 7 (PK7), Plasmodium falciparum 3D7 (PF3D7_0213400) (Q7YTF7 1-343): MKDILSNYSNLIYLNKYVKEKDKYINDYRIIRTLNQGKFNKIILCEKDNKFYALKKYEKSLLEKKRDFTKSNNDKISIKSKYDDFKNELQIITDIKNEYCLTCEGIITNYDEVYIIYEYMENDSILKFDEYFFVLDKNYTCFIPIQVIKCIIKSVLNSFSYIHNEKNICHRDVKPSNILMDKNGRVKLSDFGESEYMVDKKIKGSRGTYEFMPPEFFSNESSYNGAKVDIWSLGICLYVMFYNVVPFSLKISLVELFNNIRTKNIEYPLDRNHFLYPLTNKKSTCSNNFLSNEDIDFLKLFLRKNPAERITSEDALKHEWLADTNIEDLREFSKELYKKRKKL
Sequence of Calcium-dependent protein kinase 1 (Plasmodium falciparum (isolate 3D7)) (P62344 whole entry, looked up): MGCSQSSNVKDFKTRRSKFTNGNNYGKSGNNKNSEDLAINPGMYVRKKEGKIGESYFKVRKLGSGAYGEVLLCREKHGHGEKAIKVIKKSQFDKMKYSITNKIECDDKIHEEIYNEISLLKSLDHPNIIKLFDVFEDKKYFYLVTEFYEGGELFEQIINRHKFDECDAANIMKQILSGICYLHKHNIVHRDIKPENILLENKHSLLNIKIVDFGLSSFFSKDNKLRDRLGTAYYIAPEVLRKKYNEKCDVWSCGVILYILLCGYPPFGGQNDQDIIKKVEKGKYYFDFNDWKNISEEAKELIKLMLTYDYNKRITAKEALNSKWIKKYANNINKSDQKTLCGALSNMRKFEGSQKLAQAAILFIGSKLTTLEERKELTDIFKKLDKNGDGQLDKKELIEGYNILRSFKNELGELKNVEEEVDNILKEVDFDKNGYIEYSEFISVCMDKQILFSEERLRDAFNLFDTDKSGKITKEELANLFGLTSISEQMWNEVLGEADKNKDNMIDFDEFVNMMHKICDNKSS
Sequence of Plasmodium falciparum protein kinase 6 (PK6, PF3D7_1337100) (Q8IDW1 1-305): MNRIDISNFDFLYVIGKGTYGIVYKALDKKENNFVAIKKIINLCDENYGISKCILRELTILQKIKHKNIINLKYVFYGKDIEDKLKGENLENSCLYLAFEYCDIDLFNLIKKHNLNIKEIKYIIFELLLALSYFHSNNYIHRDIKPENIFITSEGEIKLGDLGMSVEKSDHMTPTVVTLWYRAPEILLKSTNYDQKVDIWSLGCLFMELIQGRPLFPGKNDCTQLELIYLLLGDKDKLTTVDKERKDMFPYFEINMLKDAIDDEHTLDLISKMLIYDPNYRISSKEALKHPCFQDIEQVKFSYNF

Turning to `O=C(NCCCCN1CCC(c2nc3ccccc3s2)CC1)c1cc2ccccc2[nH]1`, the results for the growth inhibition in experiment [1] and in experiment [4] were 64% (active) and 86% (active), respectively. The inhibition in experiment [2] was 43%; in experiment [3], -5%. In addition, the outcome in experiment [5], in experiment [6], in experiment [7] and in experiment [8] was inactive.
Consider `Cc1cc(C(=O)CN2C(=O)NC3(CCCc4ccccc43)C2=O)c(C)n1Cc1ccc(F)cc1` (stereo not given), for which the figures for the growth inhibition in experiment [1] and in experiment [4] were 53% (active) and 92% (active), respectively. The inhibition is 4% in experiment [2] and 2% in experiment [3]. Moreover, the result in experiment [5], in experiment [6], in experiment [7] and in experiment [8] was inactive.
Regarding `COc1ccccc1-c1nc2nc(N)nc(N)c2nc1-c1ccccc1OC`, the growth inhibition in experiment [1] is 1%; in experiment [4] it was 84% (active). In addition, the inhibition in experiment [2] is 27%; in experiment [3], 1%. Moreover, the outcome in experiment [5], in experiment [6], in experiment [7] and in experiment [8] was inactive.
Consider `CNc1c2c(nc3ccc(NC(=O)CCCCCCc4ccccc4)cc13)CCCC2`, for which the results for the growth inhibition in experiment [1] and in experiment [4] were 82% (active) and 100% (active), respectively. For the same molecule, the inhibition in experiment [2] and in experiment [3] was 0% in each case. For the same molecule, the result in experiment [5], in experiment [6], in experiment [7] and in experiment [8] was inactive.
`CCCC1N=C(N)N=C(N)N1c1ccccc1` (stereo not given): the results for the growth inhibition in experiment [1] and in experiment [4] were -3% and 93% (active), respectively. For the same molecule, the inhibition in experiment [2] was -4%; in experiment [3], -6%. In addition, the outcome in experiment [5], in experiment [6], in experiment [7] and in experiment [8] was inactive.
`O=C(CN1CCCCC1)Nc1ccc(Nc2nccc(NCC(O)c3ccccc3)n2)cc1` (stereo not given): the values for the growth inhibition in experiment [1] and in experiment [4] were 95% (active) and 101% (active), respectively. Further, the inhibition in experiment [2] is 62% (active); in experiment [3] it was 3%. Further, the outcome in experiment [5], in experiment [6], in experiment [7] and in experiment [8] was inactive.
For `O=C(NC1CC1)c1ccc(N2CCC(Cc3ccccc3)CC2)nc1`, the growth inhibition is 92% (active) in experiment [1] and 95% (active) in experiment [4]. Besides, the inhibition in experiment [2] was 13%; in experiment [3] it was 5%. The outcome in experiment [5], in experiment [6], in experiment [7] and in experiment [8] was inactive.
For the molecule `O=C(NCC1CN(Cc2ccc(N3CCCC3)o2)CCCO1)c1ccc2c(c1)OCO2` (stereo not given), the growth inhibition in experiment [1] is 70% (active); in experiment [4], 83% (active). In addition, the inhibition was -3% in experiment [2] and -1% in experiment [3]. Further, the result in experiment [5], in experiment [6], in experiment [7] and in experiment [8] was inactive.
For the molecule `N#Cc1cc([N+](=O)[O-])ccc1-n1nc(-c2cccc(Cl)c2)n(Cc2ccco2)c1=S`, the growth inhibition in experiment [1] was 100% (active); in experiment [4], 101% (active). Also, the inhibition in experiment [2] was 12%; in experiment [3] it was -1%. For the same molecule, the outcome in experiment [5], in experiment [6], in experiment [7] and in experiment [8] was inactive.
Regarding `COc1ccccc1C(=O)Nc1cccc(N2CCC(NCc3ccc(-n4cccn4)cc3)CC2)c1`, the growth inhibition is 30% in experiment [1] and 86% (active) in experiment [4]. Also, the inhibition in experiment [2] was 9%; in experiment [3], -1%. Moreover, the result in experiment [5], in experiment [6], in experiment [7] and in experiment [8] was inactive.
Take `Cc1nc2sccn2c1C(=O)NCCc1ccccc1Cl`: the values for the growth inhibition in experiment [1] and in experiment [4] were 1% and 96% (active), respectively. For the same molecule, the inhibition was 6% in experiment [2] and 3% in experiment [3]. In addition, the result in experiment [5], in experiment [6], in experiment [7] and in experiment [8] was inactive.
Consider `O=C(NCc1ccc(Cl)cc1)c1ccc(CN2CCCN(Cc3cccc(O)c3)CC2)cc1`, for which the results for the growth inhibition in experiment [1] and in experiment [4] were 12% and 82% (active), respectively. For the same molecule, the inhibition in experiment [2] was 25%; in experiment [3], -5%. Besides, the result in experiment [5], in experiment [6], in experiment [7] and in experiment [8] was inactive.
For the molecule `COc1ccc(Nc2nc(NC3CCN(C)CC3)cc(-c3ccc(OC)cc3)n2)cc1`, the results for the growth inhibition in experiment [1] and in experiment [4] were 51% (active) and 100% (active), respectively. Moreover, the inhibition in experiment [2] is 62% (active); in experiment [3] it was 4%. For the same molecule, the result in experiment [5], in experiment [6], in experiment [7] and in experiment [8] was inactive.
With `COc1ccc(O)c(Cc2cnc3nc(N)nc(N)c3c2C)c1`, the growth inhibition in experiment [1] is 74% (active); in experiment [4], 94% (active). The results for the inhibition in experiment [2] and in experiment [3] were 56% (active) and 5%, respectively. For the same molecule, the outcome in experiment [5], in experiment [6], in experiment [7] and in experiment [8] was inactive.
Turning to `Cc1c(Cc2ccccc2Br)cnc2nc(N)nc(N)c12`, the growth inhibition in experiment [1] is 97% (active); in experiment [4], 88% (active). For the same molecule, the inhibition was 67% (active) in experiment [2] and 0% in experiment [3]. In addition, the outcome in experiment [5], in experiment [6], in experiment [7] and in experiment [8] was inactive.
For `O=C(/C=C/c1ccc(Cl)c(Cl)c1)NCCCCCN1CCC(C(=O)Nc2cccc(Cl)c2)CC1`, the growth inhibition in experiment [1] was -2%; in experiment [4] it was 100% (active). Besides, the inhibition in experiment [2] is 48%; in experiment [3], -3%. Further, the outcome in experiment [5], in experiment [6], in experiment [7] and in experiment [8] was inactive.
Take `CCOC(=O)c1[nH]c(-c2ccc(-c3ccccc3)cc2)nc1N`: the growth inhibition in experiment [1] is 2%; in experiment [4], 98% (active). For the same molecule, the inhibition in experiment [2] was -1%; in experiment [3], 6%. Also, the result in experiment [5], in experiment [6], in experiment [7] and in experiment [8] was inactive.
On to `CCCC(C)c1ccc(N2C(N)=NC(N)=NC2(C)C)cc1` (stereo not given), for which the growth inhibition in experiment [1] is 7%; in experiment [4], 90% (active). The inhibition in experiment [2] is 51% (active); in experiment [3], 2%. The outcome in experiment [5], in experiment [6], in experiment [7] and in experiment [8] was inactive.
For the molecule `CN1CCN(Cc2ccc(-c3ccc4c(Nc5ccc(Oc6ccccn6)cc5)ccnc4c3)o2)CC1`, the figures for the growth inhibition in experiment [1] and in experiment [4] were 99% (active) and 101% (active), respectively. The results for the inhibition in experiment [2] and in experiment [3] were 13% and -3%, respectively. For the same molecule, the outcome in experiment [5], in experiment [6], in experiment [7] and in experiment [8] was inactive.
As for `O=C(Nc1ccc(Oc2cccnc2)cc1)C1CCN(Cc2cc(Cl)ccc2O)CC1`, the growth inhibition in experiment [1] is 1%; in experiment [4] it was 83% (active). Besides, the inhibition was 37% in experiment [2] and -2% in experiment [3]. Besides, the outcome in experiment [5], in experiment [6], in experiment [7] and in experiment [8] was inactive.

The term inhibition denotes the drop in the measured response relative to a control, in per cent.
